Source: PubChem BioAssay (EPA / NIEHS)
Active and inactive are the calls of the source. How the source made its calls: active means hit-call score of the fitted dose curve at least 0.9, where 1 is the maximum; inactive means score below 0.9.

read-out: TIMP metallopeptidase inhibitor 2 (TIMP2), TIMP2 (gene 7077); test: BSK_KF3CT_TIMP2: BioMAP Diversity Plus: KF3CT Assay for TIMP metallopeptidase inhibitor 2 (TIMP2) Biomarker Activity (AID 2283071); settings: primary human keratinocytes with fibroblasts; actives raise or lower the signal
In short: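 Chemicals were dosed onto human skin primary co-cultures of keratinocytes and foreskin fibroblasts, and TIMP-2 was measured by ELISA after 24 hours. Activity in either direction was fitted relative to DMSO.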

| Structure (SMILES) | AC50 | outcome |
| --- | --- | --- |
| COc1cccc(-c2ccc(/C=C\CN3CCCCCC3)cc2Cl)c1 | 33.2 µM (active) | – |
| O=C(OC[C@H]1O[C@@H](OC(=O)c2cc(O)c(O)c(OC(=O)c3cc(O)c(O)c(O)c3)c2)[C@H](OC(=O)c2cc(O)c(O)c(OC(=O)c3cc(O)c(O)c(O)c3)c2)[C@@H](OC(=O)c2cc(O)c(O)c(OC(=O)c3cc(O)c(O)c(O)c3)c2)[C@@H]1OC(=O)c1cc(O)c(O)c(OC(=O)c2cc(O)c(O)c(O)c2)c1)c1cc(O)c(O)c(OC(=O)c2cc(O)c(O)c(O)c2)c1 | 2.92 µM (active) | – |
| Clc1nc(Cl)c(Cl)c(Cl)c1Cl | – | inactive |
| COc1ccc(/C=C/S(=O)(=O)NC(=O)c2ccc(C)cc2Cl)cc1 | – | inactive |
| COC(=O)CC(=O)OC | – | inactive |
| O=c1[nH]c2ccc(S(=O)CCN3CCC(Cc4ccc(F)cc4)CC3)cc2o1 (stereo not drawn) | – | inactive |
| CC[C@H](C)C(=O)O[C@H]1C[C@@H](C)C=C2C=C[C@H](C)[C@H](CC[C@@H]3C[C@@H](O)CC(=O)O3)[C@H]21 | 33.8 µM (active) | – |
| Cc1c(-c2cccnc2)c2ccccc2n1CCCCC(=O)O | – | inactive |
